# Data from PubChem BioAssay.
# A number with no mark means an inactive call. Some of the results follow. Active and inactive are the calls of the source.
# Tests used:
# [1] = biological target: Voltage-gated inwardly rectifying potassium channel KCNH2 (Homo sapiens) (UniProt Q12809); assay: hERG channel inhibition, counter-screen for Kir2.1 inhibitor project, cell-based, thallium flux (AID 2236); settings: hERG-expressing cells, at 10 µM, stronger effect = higher value;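 note: host cells are CHO cells stably expressing hERG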
# [2] = biological target: Potassium channel subfamily K member 9 (Homo sapiens) (UniProt Q9NPC2); assay: KCNK9 channel inhibition, selectivity assay for Kir2.1 inhibitor project, cell-based (AID 2329); settings: KCNK9-expressing cells, ion flux inhibition; at 10 µM; stronger effect = higher value
# [3] = biological target: Short transient receptor potential channel 4 (Mus musculus) (UniProt Q9QUQ5); assay: mouse TRPC4 membrane potential modulation by TRPC6 hits, confirmation, selectivity assay for TRPC6 inhibitor project, cell-based, second specificity screen, HEK293 TRPC4/mu-opioid (AID 2776;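 active = compounds whose fluorescence signal differed from control wells by over 3 SD, either direction, in both duplicate plates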); settings: HEK293 TRPC4/MOR, membrane potential dye fluorescence; at 10 µM; stronger effect = higher value; channel activated by saturating DAMGO dose
# [4] = test system: transient receptor potential cation channel C4 (TRPC4), mouse; assay: mouse TRPC4 modulation by TRPC6 hits, confirmation, selectivity assay for TRPC6 inhibitor project, cell-based, HEK293 TRPC4/mu-opioid, membrane potential dye (AID 2777;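 active = rise or fall in signal beyond 3 SD of buffer-only wells in both replicate plates, either sign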;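 note: integrated kinetic ratio of fluorescence range over baseline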); settings: membrane potential fluorescence, at 10 µM
# [5] = nonspecific membrane potential effects, parental HEK293, confirmation, counter-screen for TRPC6 inhibitor project, cell-based, second counter screen (AID 2779;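 active = membrane potential signal moving either way by over 3 SD of the maximum-effect control, in both duplicate plates, meaning non-specific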); settings: parental HEK293 membrane potential dye fluorescence; at 10 µM; maximal acetylcholine challenge after compound addition
# [6] = membrane potential modulation in parental HEK293, confirmation, counter-screen for TRPC6 inhibitor project, cell-based (AID 2780;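 active = membrane potential signal shifting up or down by more than 3 SD of buffer-only wells, on both duplicate plates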;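 note: plate controls were buffer EC0 wells for no effect and acetylcholine ECmax wells for full effect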); settings: parental HEK293 membrane potential dye fluorescence; at 10 µM
# [7] = biological target: Inward rectifier potassium channel 2 (Mus musculus) (UniProt P35561); assay: mouse Kir2.1 channel blockers, Kir2.1 inhibitor project, cell-based, secondary, automated electrophysiology (AID 463252); settings: Kir2.1 cells, automated patch-clamp current inhibition; at 25 µM; stronger effect = higher value
# [8] = biological target: Short transient receptor potential channel 6 (Mus musculus) (UniProt Q61143); assay: mouse TRPC6 channel activators, confirmation, HEK293 cells, membrane potential dye, duplicate (AID 488961;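 active = ratio signal rise beyond 5 SD above unstimulated control wells' mean, seen in both duplicate runs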); settings: HEK293-TRPC6 membrane potential dye fluorescence, FDSS; at 10 µM
# [9] = nonspecific thallium flux increase in parental CHO-K1, confirmation, counter-screen for KCNQ2 potentiator project, cell-based, FluxOR thallium flux, duplicate (AID 2282;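 active = signal rise of at least 3 SD above the untreated control mean, in both duplicate wells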;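 note: counter screen of KCNQ2 potentiator hits so any rise reflects channel-independent effects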); settings: parental CHO-K1 cells, FluxOR thallium flux fluorescence; at 10 µM; stronger effect = higher value; zero = vehicle mean+3SD, 100% = vehicle-minus-blank window
# [10] = biological target: Potassium voltage-gated channel subfamily KQT member 1 (Homo sapiens) (UniProt P51787); assay: human KCNQ1 channel potentiation off-target, confirmation, selectivity assay for KCNQ2 potentiator project, cell-based, CHO, FluxOR thallium flux (AID 2283;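 active = fluorescence ratio rise of at least 3 SD of vehicle wells above their mean, in both replicate wells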;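 note: 0% = vehicle mean plus 3 SD and 100% = vehicle minus unstimulated blank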); settings: CHO KCNQ1 stable, FluxOR thallium flux fluorescence; at 10 µM; stronger effect = higher value; beyond 3SD, as % of vehicle-control signal
# [11] = biological target: Potassium voltage-gated channel subfamily KQT member 2 (Rattus norvegicus) (UniProt O88943); assay: rat KCNQ2 channel potentiators, confirmation, cell-based, CHO, FluxOR thallium flux, duplicate (AID 2287;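 active = fluorescence ratio rising 3 SD or more over the vehicle control mean in both replicates, plus primary screen hit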;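 note: peak minus minimum thallium fluorescence divided by baseline after K/Tl stimulus; 0% = vehicle mean plus 3 SD and 100% = vehicle minus unstimulated blank difference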); settings: CHO-KCNQ2 cells, FluxOR thallium flux fluorescence; at 10 µM; stronger effect = higher value
# [12] = biological target: Inward rectifier potassium channel 2 (Mus musculus) (UniProt P35561); assay: PubChem AID 2345; settings: HEK293 Kir2.1, FluxOR thallium flux fluorescence; at 10 µM; stronger effect = higher value;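 note: 0% = vehicle mean plus 3 SD and 100% = vehicle minus no-stimulus blank window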
# [13] = biological target: Potassium voltage-gated channel subfamily KQT member 2 (Rattus norvegicus) (UniProt O88943); assay: potentiators of retigabine-insensitive KCNQ2 W236L, mechanism study for KCNQ2 potentiator project, cell-based, rat KCNQ2 W236L, CHO, automated patch clamp (AID 2558;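 active = current increase at least 3 SD of the untreated controls above them in both duplicate recordings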); settings: automated patch clamp current, at 25 µM
# [14] = thallium flux activation in parental CHO cells, counter-screen for KCNQ1 potentiator project (AID 493006;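 active = duplicate-averaged activation above buffer control mean plus 5 SD of those controls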;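 note: fluorescence ratio of max minus min over baseline after K+ and Tl+ depolarization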); settings: parental CHO-K1 cells, FluxOR thallium flux, at 10 µM; stronger effect = higher value
# [15] = biological target: Potassium voltage-gated channel subfamily KQT member 1 (Homo sapiens) (UniProt P51787); assay: KCNQ1 potassium channel potentiators, confirmation, FluxOR thallium flux, CHO cells, duplicates (AID 493007;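 active = potentiation averaged over duplicate wells exceeding buffer-only control mean by more than 3 SD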;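 note: 0% = buffer-only wells and 100% = R-L3 activator control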); settings: KCNQ1 cell line, FluxOR thallium flux fluorescence, at 10 µM; stronger effect = higher value, % of reference activator effect, buffer zero
# [16] = biological target: Potassium voltage-gated channel subfamily KQT member 2 (Rattus norvegicus) (UniProt O88943); assay: rat KCNQ2 channel potentiation, selectivity assay for KCNQ1 potentiator project, KCNQ2-CHO-K1 cells (AID 493009;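 active = mean duplicate potentiation above the buffer control mean plus 5 SD of buffer wells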;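 note: assay conditions were tuned for KCNQ1 rather than KCNQ2 modulators; signal is max minus min fluorescence divided by baseline after thallium stimulus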); settings: FluxOR thallium flux fluorescence, at 10 µM; stronger effect = higher value, scaled: buffer 0, activator control 100
# [17] = biological target: Potassium voltage-gated channel subfamily KQT member 1 (Homo sapiens) (UniProt P51787); assay: KCNQ1 channel current potentiators, confirmation, orthogonal assay for KCNQ1 potentiator project, IonWorks patch clamp, KCNQ1-CHO cells (AID 493184;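 active = current rise at least 3 SD above the untreated control mean in each of two repeat wells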); settings: automated patch clamp current, at 10 µM
# [18] = parental HEK293 membrane potential modulation, confirmation, counter-screen for TRPC6 modulator project, cell-based (AID 488924;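 active = membrane potential signal moves up or down beyond 5 SD from buffer-only wells, on both duplicate plates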); settings: parental HEK293, membrane potential dye fluorescence; at 10 µM
# [19] = modulation of acetylcholine-evoked membrane potential, parental HEK293, confirmation, counter-screen for TRPC6 modulator project, cell-based, second counter-screen, membrane potential dye (AID 488926;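 active = membrane potential signal drops by more than 5 SD from the mean control signal, in both duplicate plates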;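 note: plate controls were acetylcholine ECmax control wells for no effect and buffer only wells for full effect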); settings: parental HEK293, membrane potential dye fluorescence, at 10 µM, after compound, maximal acetylcholine stimulation; stronger effect = higher value
# [20] = test system: Transient receptor potential cation channel subfamily C member 4 (mouse); assay: TRPC4 modulation by TRPC6 hit compounds, confirmation, selectivity assay for TRPC6 modulator project, cell-based, HEK293 TRPC4/mu-opioid, membrane potential dye, mouse (AID 488927;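 active = membrane potential signal moved up or down beyond 5 SD of buffer control wells, in both duplicate plates, actives on both sides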); settings: membrane potential fluorescence, at 10 µM
# Potassium voltage-gated channel subfamily KQT member 1 (Homo sapiens), sequence (P51787 whole entry, looked up): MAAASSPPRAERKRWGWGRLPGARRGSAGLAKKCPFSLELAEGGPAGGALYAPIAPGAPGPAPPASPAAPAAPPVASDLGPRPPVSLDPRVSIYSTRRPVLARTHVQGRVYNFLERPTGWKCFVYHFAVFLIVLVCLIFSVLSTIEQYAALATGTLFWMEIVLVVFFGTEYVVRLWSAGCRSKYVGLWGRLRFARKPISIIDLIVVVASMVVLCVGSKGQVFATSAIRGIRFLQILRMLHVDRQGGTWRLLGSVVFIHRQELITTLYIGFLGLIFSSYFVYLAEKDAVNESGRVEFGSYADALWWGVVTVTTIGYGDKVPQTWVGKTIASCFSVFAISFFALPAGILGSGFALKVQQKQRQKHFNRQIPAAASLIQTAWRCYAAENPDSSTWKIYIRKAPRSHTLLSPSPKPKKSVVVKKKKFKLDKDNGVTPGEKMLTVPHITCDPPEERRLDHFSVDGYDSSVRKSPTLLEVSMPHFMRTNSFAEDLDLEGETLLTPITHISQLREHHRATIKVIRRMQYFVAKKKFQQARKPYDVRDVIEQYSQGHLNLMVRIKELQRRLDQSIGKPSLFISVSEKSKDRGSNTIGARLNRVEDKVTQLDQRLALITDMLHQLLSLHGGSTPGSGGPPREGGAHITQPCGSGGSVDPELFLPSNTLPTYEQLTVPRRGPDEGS
# Short transient receptor potential channel 6 (Mus musculus), sequence (Q61143 whole entry, looked up): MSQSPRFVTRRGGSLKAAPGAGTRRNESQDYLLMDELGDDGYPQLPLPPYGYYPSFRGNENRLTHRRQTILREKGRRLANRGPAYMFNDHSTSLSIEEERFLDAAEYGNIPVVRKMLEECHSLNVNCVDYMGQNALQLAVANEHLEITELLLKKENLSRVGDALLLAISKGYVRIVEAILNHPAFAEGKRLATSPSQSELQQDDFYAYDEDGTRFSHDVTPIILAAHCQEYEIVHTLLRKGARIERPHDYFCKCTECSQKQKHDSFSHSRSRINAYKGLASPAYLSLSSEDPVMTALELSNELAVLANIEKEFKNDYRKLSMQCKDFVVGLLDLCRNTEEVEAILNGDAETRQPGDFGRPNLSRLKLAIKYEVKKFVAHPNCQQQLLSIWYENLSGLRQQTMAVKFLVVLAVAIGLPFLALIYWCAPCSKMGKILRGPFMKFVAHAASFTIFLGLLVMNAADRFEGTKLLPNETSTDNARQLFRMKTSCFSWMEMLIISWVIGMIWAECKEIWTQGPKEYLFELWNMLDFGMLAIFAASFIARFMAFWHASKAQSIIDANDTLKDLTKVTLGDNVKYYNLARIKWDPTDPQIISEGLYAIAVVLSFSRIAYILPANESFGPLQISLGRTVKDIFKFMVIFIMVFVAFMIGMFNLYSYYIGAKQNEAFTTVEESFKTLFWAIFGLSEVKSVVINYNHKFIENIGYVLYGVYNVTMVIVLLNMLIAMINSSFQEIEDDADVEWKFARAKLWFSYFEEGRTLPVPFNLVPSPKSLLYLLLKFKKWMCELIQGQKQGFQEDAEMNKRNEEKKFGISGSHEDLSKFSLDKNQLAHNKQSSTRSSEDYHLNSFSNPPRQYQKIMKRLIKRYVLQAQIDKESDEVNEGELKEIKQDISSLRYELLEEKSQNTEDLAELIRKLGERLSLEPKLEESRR
# Inward rectifier potassium channel 2 (Mus musculus), sequence (P35561 whole entry, looked up): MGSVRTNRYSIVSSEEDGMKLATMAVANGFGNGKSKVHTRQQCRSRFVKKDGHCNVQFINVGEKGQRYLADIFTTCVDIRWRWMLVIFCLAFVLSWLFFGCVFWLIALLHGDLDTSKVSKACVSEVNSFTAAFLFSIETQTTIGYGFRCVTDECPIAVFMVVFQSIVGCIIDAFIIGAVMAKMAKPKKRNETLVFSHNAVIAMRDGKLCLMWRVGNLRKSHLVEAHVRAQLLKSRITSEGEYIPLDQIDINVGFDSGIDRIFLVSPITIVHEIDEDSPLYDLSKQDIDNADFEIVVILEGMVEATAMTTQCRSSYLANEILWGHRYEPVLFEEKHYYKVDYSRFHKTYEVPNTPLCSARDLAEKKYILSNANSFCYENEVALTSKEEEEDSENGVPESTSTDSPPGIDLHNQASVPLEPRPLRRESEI
# Voltage-gated inwardly rectifying potassium channel KCNH2 (Homo sapiens), sequence (Q12809 whole entry, looked up): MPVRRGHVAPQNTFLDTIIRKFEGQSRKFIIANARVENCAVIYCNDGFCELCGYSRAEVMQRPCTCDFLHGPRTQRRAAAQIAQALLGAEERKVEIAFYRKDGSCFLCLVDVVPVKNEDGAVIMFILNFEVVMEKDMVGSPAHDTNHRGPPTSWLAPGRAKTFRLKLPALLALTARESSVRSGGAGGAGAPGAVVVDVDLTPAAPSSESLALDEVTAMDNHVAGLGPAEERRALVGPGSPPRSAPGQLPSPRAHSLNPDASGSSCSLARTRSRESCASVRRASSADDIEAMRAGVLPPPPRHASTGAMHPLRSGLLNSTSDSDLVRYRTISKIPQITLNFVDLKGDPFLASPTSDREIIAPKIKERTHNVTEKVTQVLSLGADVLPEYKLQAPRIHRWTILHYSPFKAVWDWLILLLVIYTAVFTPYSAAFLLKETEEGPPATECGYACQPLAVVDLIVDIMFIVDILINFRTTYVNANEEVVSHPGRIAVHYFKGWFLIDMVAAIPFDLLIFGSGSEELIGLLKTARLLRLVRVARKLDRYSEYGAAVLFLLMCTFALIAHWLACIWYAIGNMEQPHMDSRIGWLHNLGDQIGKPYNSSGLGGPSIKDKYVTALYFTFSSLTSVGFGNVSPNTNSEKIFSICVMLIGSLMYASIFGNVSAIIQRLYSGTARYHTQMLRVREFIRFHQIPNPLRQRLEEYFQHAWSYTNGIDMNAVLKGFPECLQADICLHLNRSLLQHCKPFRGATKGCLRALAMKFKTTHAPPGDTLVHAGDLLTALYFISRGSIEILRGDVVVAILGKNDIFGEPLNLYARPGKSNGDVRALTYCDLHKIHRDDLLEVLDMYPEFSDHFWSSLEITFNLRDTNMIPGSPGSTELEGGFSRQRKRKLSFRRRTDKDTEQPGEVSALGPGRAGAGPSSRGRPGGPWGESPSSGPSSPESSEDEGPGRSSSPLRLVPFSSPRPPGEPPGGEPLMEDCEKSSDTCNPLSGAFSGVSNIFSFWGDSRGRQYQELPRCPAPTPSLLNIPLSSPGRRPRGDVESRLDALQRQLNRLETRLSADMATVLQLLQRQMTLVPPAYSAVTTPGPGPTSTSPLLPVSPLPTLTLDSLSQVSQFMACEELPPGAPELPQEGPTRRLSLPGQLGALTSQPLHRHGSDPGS
# Short transient receptor potential channel 4 (Mus musculus), sequence (Q9QUQ5 whole entry, looked up): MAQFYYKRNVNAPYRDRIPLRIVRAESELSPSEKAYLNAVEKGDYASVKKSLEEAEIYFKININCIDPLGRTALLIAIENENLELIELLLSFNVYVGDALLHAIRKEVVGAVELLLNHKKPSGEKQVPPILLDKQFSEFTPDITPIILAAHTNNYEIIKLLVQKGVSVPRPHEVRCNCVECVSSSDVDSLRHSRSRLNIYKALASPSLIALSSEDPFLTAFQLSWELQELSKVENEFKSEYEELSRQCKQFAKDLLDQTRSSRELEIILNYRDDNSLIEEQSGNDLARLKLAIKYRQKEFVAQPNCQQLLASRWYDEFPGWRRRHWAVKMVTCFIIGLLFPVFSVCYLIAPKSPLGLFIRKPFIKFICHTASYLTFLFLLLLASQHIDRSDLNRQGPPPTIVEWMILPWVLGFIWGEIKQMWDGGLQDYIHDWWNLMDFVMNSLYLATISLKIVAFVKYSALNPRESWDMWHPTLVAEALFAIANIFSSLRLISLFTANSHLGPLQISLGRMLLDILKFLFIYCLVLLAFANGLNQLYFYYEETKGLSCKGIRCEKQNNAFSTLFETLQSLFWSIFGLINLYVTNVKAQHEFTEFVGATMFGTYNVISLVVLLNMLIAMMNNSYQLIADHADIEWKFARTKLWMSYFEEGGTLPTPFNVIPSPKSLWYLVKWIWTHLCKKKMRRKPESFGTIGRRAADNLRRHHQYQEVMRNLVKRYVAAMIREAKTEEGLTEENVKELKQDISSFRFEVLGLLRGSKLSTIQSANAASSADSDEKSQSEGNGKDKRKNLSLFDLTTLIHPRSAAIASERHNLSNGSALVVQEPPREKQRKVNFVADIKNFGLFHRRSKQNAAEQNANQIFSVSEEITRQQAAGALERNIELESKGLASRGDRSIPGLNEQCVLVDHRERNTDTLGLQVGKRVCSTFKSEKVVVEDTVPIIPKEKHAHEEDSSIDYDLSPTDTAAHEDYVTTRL
smiles,measurement,setting,value
CCOc1cccc(=NC2CCCCC2)c2c(C)[nH]c(C)c12,inhibition,[1],74% (active)
same,inhibition,[2],48% (active)
same,inhibition,[3],56% (active)
same,"activity change, negative = inhibition",[4],-8.98% (active)
same,signal change vs control,[5],-3.5% (active)
same,membrane potential signal change,[6],-146% (active)
same,inhibition,[7],13.9% (active)
same,outcome,[8],inactive
COc1cc(-n2c(=S)[nH]c3ccc(C)cc3c2=O)c(Cl)cc1Cl,activity increase over 3SD of controls,[9],2.8% (active)
same,activation over 3SD threshold,[10],-13.6%
same,"potentiation, less the hit threshold",[11],1.9% (active)
same,activity over 3SD threshold,[12],-22.9%
same,outcome,[13],inactive
same,activation,[14],182% (active)
same,potentiation,[15],22.5% (active)
same,potentiation,[16],153% (active)
same,outcome,[17],inactive
CC1=CC(=Cc2sc3ccccc3[n+]2C)C=C(C)O1,outcome,[18],inactive
same,inhibition,[19],131% (active)
same,outcome,[20],inactive
same,outcome,[8],inactive
